Results filed as inconclusive are left out. Values without a mark were called inactive. The source made the active and inactive calls. Calls follow the shape of the dose curve; as a rule, active = well fitted inhibition curve with a large enough effect; inconclusive = small, poorly fitted or top-dose-only effect; inactive = flat fitted curve, though single readings scatter.
Tests used:
Experiment in all cases: Cytotoxic Profiling of Annotated Libraries Using Quantitative High-Throughput Screening (AID 1296008); also: nearly all actives have a fitted effect of over 60% in size
Settings in all cases: Five cell lines viability, CellTiter-Glo ATP luminescence, 48-72 h; max response: stronger effect = lower value
CRL-7250 = normal cell line; test system: CRL-7250
Procedure, shortened: (§1)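 Cells exposed to compounds for 48 or 72 hr at 37 degrees Celsius. Viability read as ATP-coupled luminescence with CellTiter-Glo after 10 min at room temperature.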

HEK293 = test system: HEK293
Procedure, shortened: as §1

HaCat = test system: HaCat
Procedure, shortened: as §1

KB-3-1 = test system: KB-3-1
Procedure, shortened: as §1

NIH3T3 = test system: NIH3T3
Procedure, shortened: as §1
% is scaled to controls: 0 for no effect and ±100 for the full control effect; potency is read from the fitted curve at half-maximal effect.

Cc1cc(O)cc(O[C@@H]2O[C@H](CO)[C@@H](O)[C@H](O)[C@H]2O)c1
outcome (CRL-7250): inactive | max response (HEK293): 0.562% | max response (HaCat): -10.5% | max response (KB-3-1): 4.47% | max response (NIH3T3): -8.17%

C=C[C@@]12COC(=O)C(=C)C1[C@@H](O)[C@H](C(=C)C(=O)OC)[C@@H](OC(=O)C(=C)CO)C2 (stereo not given in full)
max response (CRL-7250): -22.2% | Potency (HEK293): 10000 nM (active) | max response (HaCat): -6.28% | outcome (KB-3-1): inactive | max response (NIH3T3): -25.8%

CC(C)[C@H]1CC[C@@]2(O)COC(=O)[C@H]2[C@@H]1/C=C(\CO)C(=O)O
max response (CRL-7250): -25.6% | max response (HEK293): 2.97% | max response (HaCat): -2.34% | max response (KB-3-1): 0.265% | max response (NIH3T3): -2.01%

CC[C@@H](O)C[C@@H]1C(C)=C[C@@H]2CCCC[C@@H]2[C@@]1(C)C(=O)O
max response (CRL-7250): -0.45% | max response (HEK293): -6.46% | max response (HaCat): -3.74% | outcome (KB-3-1): inactive | max response (NIH3T3): -7.4%

Cc1cnc(NC(=O)Nc2cc(Br)c(C)cc2OCC2CNCCO2)cn1 (stereo not given)
Potency (CRL-7250): 13000 nM (active) | Potency (HEK293): 1300 nM (active) | max response (HaCat): -19% | Potency (KB-3-1): 14600 nM (active) | Potency (NIH3T3): 2310 nM (active)

COc1cc(C2Oc3c(OC)cc(CCCO)cc3C2CO)ccc1O[C@H]1O[C@H](C)[C@@H](O)[C@H](O)[C@@H]1O (stereo not given in full)
outcome (CRL-7250): inactive | max response (HEK293): -0.663% | max response (HaCat): -14.3% | max response (KB-3-1): -4.42% | max response (NIH3T3): 2.77%

Cc1c(F)cc(C(=O)NC2CC2)cc1-c1c(F)cn2c(C(C)(C)C)nnc2c1F
max response (CRL-7250): -14.4% | max response (HEK293): -22.1% | max response (HaCat): -0.453% | max response (KB-3-1): -2.87% | max response (NIH3T3): -8.04%

CCCCNc1ncc2c(-c3ccc(CN4CCN(C)CC4)cc3)cn(C3CCC(O)CC3)c2n1 (stereo not given)
Potency (CRL-7250): 5170 nM (active) | Potency (HEK293): 7310 nM (active) | Potency (HaCat): 920 nM (active) | Potency (KB-3-1): 1030 nM (active) | Potency (NIH3T3): 1300 nM (active)

C=C1CN(Cc2ccc(C(=O)Nc3ccccc3N)cc2)C(=O)c2ccccc21
Potency (CRL-7250): 2060 nM (active) | Potency (HEK293): 1460 nM (active) | Potency (HaCat): 5800 nM (active) | Potency (KB-3-1): 1840 nM (active) | Potency (NIH3T3): 3660 nM (active)

CC(=O)OC[C@H]1O[C@H](O[C@]2(CO)O[C@H](CO)[C@@H](OC(=O)/C=C/c3ccccc3)[C@@H]2O)[C@H](O)[C@@H](O)[C@@H]1O
max response (CRL-7250): -26.1% | max response (HEK293): 2.62% | max response (HaCat): -2.48% | outcome (KB-3-1): inactive | max response (NIH3T3): -0.33%

C[C@@H]1O[C@@H](O[C@H]2[C@H](O)[C@@H](O[C@@H]3O[C@H](CO)[C@@H](O)[C@H](O[C@@H]4O[C@H](CO)[C@@H](O)[C@H](O)[C@H]4O)[C@H]3O)[C@H](O[C@H]3CC[C@@]4(C)C(=CC[C@@H]5C4CC[C@@]4(C)C5C[C@@H]5OC6(CC[C@@](C)(CO[C@@H]7O[C@H](CO)[C@@H](O)[C@H](O)[C@H]7O)O6)[C@@H](C)[C@@H]54)C3)O[C@@H]2CO)[C@H](O)[C@H](O)[C@H]1OC1OC(CO)C(O)C(O)C1O (stereo not given in full)
max response (CRL-7250): -6.48% | max response (HEK293): -4.6% | max response (HaCat): -1.18% | outcome (KB-3-1): inactive | max response (NIH3T3): -4.4%

COc1ccc(F)cc1-c1cc(NC(=O)[C@@H]2CCCNC2)ncc1Cl
Potency (CRL-7250): 291 nM (active) | Potency (HEK293): 259 nM (active) | Potency (HaCat): 1160 nM (active) | Potency (KB-3-1): 231 nM (active) | Potency (NIH3T3): 1030 nM (active)

Nc1ncnc2c1ncn2CCNCCCCCO
outcome (CRL-7250): inactive | max response (HEK293): 4.45% | max response (HaCat): -23.1% | outcome (KB-3-1): inactive | max response (NIH3T3): -0.352%

COc1ccc2c(OC)c3ccoc3nc2c1OC
max response (CRL-7250): -6.93% | max response (HEK293): -25.3% | max response (HaCat): -7.51% | max response (KB-3-1): 4.27% | max response (NIH3T3): -9.34%

CC1CC(C(O)C(C)(C)O)OC2CC3(C)C4(C)CCC5C(C)(C)C(=O)CCC5(C)C4CCC3(O)C12O (stereo not given)
max response (CRL-7250): 3.36% | max response (HEK293): -2.59% | max response (HaCat): 3.58% | outcome (KB-3-1): inactive | max response (NIH3T3): 2.04%

CC(=O)OCC1(O)CCC2C(COC3OC(CO)C(O)C(O)C3OC(=O)/C=C/c3ccc(O)cc3)=COC(OC(=O)CC(C)C)C21 (stereo not given)
outcome (CRL-7250): inactive | max response (HEK293): -11% | max response (HaCat): -35.1% | outcome (KB-3-1): inactive | max response (NIH3T3): 3.4%

CC(=O)N1CCc2ccc(O)c(OC3OC(COC4OCC(O)(CO)C4O)C(O)C(O)C3O)c2C1Cc1ccc(O)cc1 (stereo not given)
max response (CRL-7250): -12.6% | max response (HEK293): -5.03% | max response (HaCat): -0.476% | max response (KB-3-1): 3.16% | max response (NIH3T3): -4.18%

C=CC(C)(O)CC/C=C(\C)C(=O)OC1C(O)C(CO)OC(OC(=O)C23CCC(C)(C)CC2C2=CCC4C5(C)CCC(OC6OC(COC7OCC(OC(C)=O)C(O)C7OC7OC(COC(C)=O)C(O)C(O)C7O)C(O)C(O)C6O)C(C)(C)C5CCC4(C)C2(C)C(O)C3O)C1OC1OCC(OC2OCC(O)C(OC3OCC(O)C(O)C3O)C2O)C(O)C1O (stereo not given)
max response (CRL-7250): -9.65% | max response (HEK293): -3.37% | max response (HaCat): -19.8% | max response (KB-3-1): 4.25% | max response (NIH3T3): -2.07%

Source: PubChem BioAssay (NCATS)
